In PubChem BioAssay (EPA / NIEHS) one finds outcome and AC50 data, which are given here for ten compounds.

Experiment [1] can be described thus: Tanguay_ZF_120hpf_SOMI_legacy: (Legacy) Oregon State University Tanguay Lab 120 Hour Post-fertilization zebrafish Assay for Somite Malformation (AID 2283647). The essentials: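 Read-out: presence or absence of somite malformation in 120 hpf larvae, gain-of-signal relative to DMSO baseline. Embryos lacked chorion (pronase, 4 hpf) and were exposed statically from 6 hpf at 28C; dead larvae not scored.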

The nature of experiment [2]: Tanguay_ZF_120hpf_PFIN_legacy: (Legacy) Oregon State University Tanguay Lab 120 Hour Post-fertilization zebrafish Assay for Pectoral Fin Malformation (AID 2283648).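 Also: each larva judged yes or no for fin defect by brightfield with dead larvae skipped.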 The essentials:
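5D WT zebrafish; pronase dechorionation 4 hpf; 1 embryo/well at 6 hpf; static exposure to 120 hpf, 28C, sealed, foil-covered; final DMSO 0.64% v/v; 5 uM trimethyltin chloride positive control; fin defect scored yes/no.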

The nature of experiment [3]: Tanguay_ZF_120hpf_CFIN_legacy: (Legacy) Oregon State University Tanguay Lab 120 Hour Post-fertilization zebrafish Assay for Caudal Fin Malformation (AID 2283649). The essentials:
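Binary presence or absence of caudal fin malformation at 120 hpf, read by brightfield microscopy, with DMSO as baseline. Larvae came from 5D wild-type embryos exposed statically from 6 hpf at 28C after pronase dechorionation.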

Experiment [4] can be described thus: Tanguay_ZF_120hpf_CIRC_legacy: (Legacy) Oregon State University Tanguay Lab 120 Hour Post-fertilization zebrafish Assay for Circulatory Malformation (AID 2283651). The essentials:
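Using wild-type Tropical 5D zebrafish, we exposed dechorionated embryos from 6 to 120 hpf in embryo medium with 0.64% DMSO. Circulatory defects were scored as present or absent; 5uM trimethyltin chloride served as positive control.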

A short description of experiment [5]: Tanguay_ZF_120hpf_SWIM_legacy: (Legacy) Oregon State University Tanguay Lab 120 Hour Post-fertilization zebrafish Assay for Swim Bladder Malformation (AID 2283654).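 Also: swim bladder malformation in each larva scored yes or no under brightfield.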 The essentials: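 Embryos lacking chorions were exposed individually and statically to test chemical from 6 to 120 hpf at 28C, with 0.64% DMSO as vehicle. At 120 hpf, swim bladder malformation was recorded as present or absent by brightfield microscopy.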

A short description of experiment [6]: Tanguay_ZF_120hpf_TRUN_legacy: (Legacy) Oregon State University Tanguay Lab 120 Hour Post-fertilization zebrafish Assay for Truncated Body (AID 2283655). The essentials: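 Truncated body is recorded as a binary endpoint at 120 hpf by brightfield imaging of wild-type 5D larvae. Exposure runs statically from 6 hpf at 28C with 0.64% DMSO; embryos dying earlier are not scored.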

A short description of experiment [7]: Tanguay_ZF_120hpf_NC_legacy: (Legacy) Oregon State University Tanguay Lab 120 Hour Post-fertilization zebrafish Assay for Notochord and Tail Malformation (AID 2283656). The essentials: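 Dechorionated 5D zebrafish, 1/well from 6 hpf; static exposure to 120 hpf, 28C, sealed, dark; final DMSO 0.64% v/v. NC scored binary (present/absent); dead embryos not scored. Fit vs DMSO baseline, gain direction.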

Experiment [8] is described as follows: Tanguay_ZF_120hpf_TR_legacy: (Legacy) Oregon State University Tanguay Lab 120 Hour Post-fertilization zebrafish Assay for Touch Response (AID 2283667). The essentials: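 5D WT embryos; static exposure to 120 hpf, 28C, sealed/dark; DMSO 0.64% v/v final. TR scored present/absent; dead embryos excluded. Pos ctrl 5uM trimethyltin chloride.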
Experiment [9] in a line: Tanguay_ZF_120hpf_PIG_legacy: (Legacy) Oregon State University Tanguay Lab 120 Hour Post-fertilization zebrafish Assay for Pigmentation Malformation (AID 2283650). The essentials: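 Pronase dechorionation at 4 hpf; embryos plated at 6 hpf, one per well; static exposure, sealed and foil-covered, 28C, to 120 hpf; pigmentation read by brightfield, binary; DMSO 0.64% baseline, 5uM trimethyltin chloride positive control.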

The subject of experiment [10] is Thyroperoxidase (TPO), gene 54314. Kind of experiment: CCTE_Simmons_AUR_rTPO: CCTE's Amplex UltraRed Assay for Thyroperoxidase (TPO) Inhibition, Simmons Lab (AID 2283662).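 Also: potency for loss of signal meaning inhibition of peroxidase activity.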 The essentials: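 Rat thyroid microsomes (5 ug protein) were incubated with test compound (8 concentrations, 5 nM–87.5 uM final, 0.5% DMSO), 25 uM Amplex UltraRed and 300 uM H2O2 in 200 mM phosphate buffer for 30 min at 37C in the dark; fluorescence read at 544/590 nm.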

A short description of experiment [11]: CCTE_Simmons_CellTiterGLO_HEK293T: Viability Assessment in CCTE's Assays for Thyroperoxidase (TPO) Inhibition, Simmons Lab (AID 2283665).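 As to AC50: cells exposed to compound for 24 h before readout; actives reduce ATP signal below DMSO vehicle meaning cytotoxicity.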 The essentials: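 Cytotoxicity counter-screen: human HEK293T cells in low-serum (1% FBS) medium receive test chemical, 5 nM to 87.5 uM final, for 24 h; ATP is quantified by luciferase luminescence.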
In general terms: Cellular ATP, detected with luciferase, serves as a proxy for viable cell number.

A short description of experiment [12]: CCTE_Padilla_ZF_144hpf_TERATOSCORE: (Legacy) CCTE's 144 Hour Post-fertilization zebrafish Assay Teratoscore, Padilla Lab (AID 2283679; active = hit-call score of the fitted dose curve at least 0.9, where 1 is the maximum; inactive = score below 0.9;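 also: zebrafish embryos with chorions exposed by immersion from 6-8 hpf to 5 dpf with daily renewal; teratogenicity score from eye scoring of death hatching and malformations at 144 hpf; higher score means more developmental defects relative to DMSO baseline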). The essentials:
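Larvae scored by eye at 144 hpf for death, hatching and malformations after a day in clean Hanks'. Before that, daily-renewed exposure at 80 uM (0.4% DMSO, 26C) from roughly 6-8 hpf through 5 dpf, 4 embryos per chemical.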

The nature of experiment [13]: STM_H9_OrnithineISnorm_perc: Stemina devTOX quickPredict H9 human embryonic stem cell (hESC)-based Assay for Ornithine (ORN) Metabolite Biomarker, Normalized (AID 2283712; active = hit-call score of the fitted dose curve at least 0.9, where 1 is the maximum; inactive = score below 0.9;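 also: ornithine released into spent medium during last day measured by mass spectrometry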). The essentials: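 Cells: undifferentiated H9 hESC. Dosing: 72 h, media replaced every 24 h. Sample: final 24-h conditioned media, 40% acetonitrile. Read: UPLC-HRMS ornithine area vs 13C standard, % DMSO control.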

The nature of experiment [14]: STM_H9_CystineISnorm_perc: Stemina devTOX quickPredict H9 human embryonic stem cell (hESC)-based Assay for Cystine (CYSS) Metabolite Biomarker, Normalized (AID 2283713; active = hit-call score of the fitted dose curve at least 0.9, where 1 is the maximum; inactive = score below 0.9). The essentials:
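Secreted cystine was measured by UPLC-HRMS in H9 hESC medium after 72h compound exposure with 24-hourly replenishment. Values are standard-normalized areas relative to 0.1% DMSO.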

The nature of experiment [15]: STM_H9_OrnCyssISnorm_ratio: Stemina devTOX quickPredict H9 human embryonic stem cell (hESC)-based Assay for Ornithine (ORN):Cystine (CYSS) Ratio (AID 2283714). The essentials:
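Steps: H9 hESCs in pluripotent state dosed 72h, medium plus compound renewed every 24h; conditioned medium from the final 24h deproteinized in 40% acetonitrile; ORN and CYSS quantified by UPLC-HRMS with C13 spike-ins; ratio relative to vehicle.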

Inconclusive results are not listed. The source made the active and inactive calls. The calls were made as follows, unless noted: active = hit-call score of the fitted dose curve at least 0.9, where 1 is the maximum; inconclusive = response in the unintended direction; inactive = score below 0.9.

Consider `Cc1ccc(C(C)C)cc1`, for which the compound was called inactive in [1], in experiment [2], in experiment [3], in [4], in experiment [5] and in [6]. For the same compound, the call in experiment [7] and in experiment [8] was inactive.

For `C[C@]12CC[C@@H]3c4ccc(O)cc4CC[C@H]3[C@@H]1CCC2=O`, the result in experiment [1], in [2], in experiment [3], in [9], in experiment [5] and in experiment [6] was inactive. Further, the compound was called inactive in [7] and in experiment [8].

As for `Cc1cccc2ccccc12`, the outcome in experiment [1], in [2], in experiment [3], in experiment [4], in [5] and in experiment [6] was inactive. For the same compound, the outcome in experiment [7] and in experiment [8] was inactive.

For orientation: AC50 means the midpoint of the concentration-response curve, whichever way the signal moves. Consider `CN(C[C@@H](CC[N+]12CCC(C3CCCCC3)(CC1)CC2)c1ccc(Cl)c(Cl)c1)C(=O)c1cc(C(F)(F)F)cc(C(F)(F)F)c1`, for which the compound was classed as inactive in experiment [1], in experiment [2], in experiment [3], in experiment [4], in [5] and in experiment [6]. Besides, in experiment [8], the result was inactive. Further, the AC50 in [10] is 43.8 µM (active); in [11] it was 9.54 µM (active); in [12] it was 4.91 µM (active); in [13] it was 7.48 µM (active); in experiment [14], 16.4 µM (active); in experiment [15], 14.4 µM (active).

Consider `CC(O)CC(C)(C)O` (stereo not drawn), for which the result in experiment [1], in experiment [2], in experiment [3], in [9], in [4] and in experiment [5] was inactive. In addition, the call in experiment [6] and in experiment [7] was inactive.

On to `CN1C(=O)N(c2ccccc2Br)Cc2cnc(Nc3ccc4c(c3)OCC(CO)O4)nc21` (stereo not drawn), for which the compound was called inactive in [1], in experiment [2], in experiment [3], in experiment [4], in [5] and in [6]. For the same compound, the AC50 in experiment [9] was 49.7 µM (active); in [13], 1.42 µM (active); in [14], 1.06 µM (active); in experiment [15] it was 1.18 µM (active).

As to `O=C(O)Cc1cc(I)c(Oc2ccc(O)c(I)c2)c(I)c1`, the result in experiment [1], in experiment [2], in [3], in [4], in experiment [5] and in [6] was inactive. Also, the result in [7], in experiment [11] and in experiment [8] was inactive. Further, in [10], the AC50 was 0.32 µM (active).

On to `CC(C)(O)c1ccc(CNC(=O)c2cccnc2Oc2ccc3nonc3c2)cc1`, for which the outcome in experiment [1], in experiment [2], in [3], in experiment [4], in experiment [5] and in experiment [6] was inactive.

On to `Cc1ncc(CO)c(CO)c1O`, for which the outcome in [1], in [2], in experiment [3], in [4], in [5] and in [6] was inactive. In addition, the call in [7] and in experiment [8] was inactive.

As to `O=C(O)Cn1c(=O)n(Cc2ccc(Br)cc2F)c(=O)c2ccc(Cl)cc21`, the call in [1], in experiment [2], in experiment [3], in experiment [9], in [4] and in experiment [5] was inactive. The call in experiment [6], in experiment [7] and in experiment [8] was inactive.
